# Rows were chosen to be rich in hits. Some 4.3% of all compounds tested hit in one or more screens of this group.
# MCF10A rereplic – A quantitative high throughput screen for small molecules that induce DNA re-replication in MCF 10a normal breast cells | MCF 10A DNA re-replication, Hoechst nuclear intensity, 48 h | Potency, µM (doses to about 46.1 µM), usual class: activators | 2.9% of 350,000 active | AID 624296, 2012; further: nearly all actives have a fitted effect of over 50% in size
# Giardia kill – Small Molecules that selectively kill Giardia lamblia: qHTS. Giardia lamblia trophozoite viability. activity change, % at 7.66 µM, hits read low. AID 540267, 2011. 0.15% of 340,000 active; in the data active means activity change below about -80%; inconclusive means between about -30% and that limit;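 further: parasites exposed to compound for two days anaerobically before the ATP read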
#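 ATP-content bioluminescence gauges trophozoite survival. Cells (100/well) receive compound and incubate anaerobically for 48 hrs at 37 deg C; detection reagent follows for 15-30 min at room temperature.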
# uPA surface inh – qHTS for Inhibitors of Cell Surface uPA Generation; cell surface uPA generation assay, qHTS; Potency, µM (titrated, usually from 38.3 µM), actives largely listed as inhibitors; 0.31% of 330,000 active; AID 540303, 2011; active means well fitted inhibition curve with a large enough effect; inconclusive means small, poorly fitted or top-dose-only effect; inactive means no such curve, though single readings can be large or run the other way; tested in mouse RAW 264.7 cells; further: nearly all actives have a fitted effect of over 55% in size
# SW480 rereplic – A quantitative high throughput screen for small molecules that induce DNA re-replication in SW480 colon adenocarcinoma cells | Potency, µM (titrated, usually from 46.1 µM), hits mostly activators | AID 624297, 2012 | SW480 DNA re-replication, Hoechst DNA content imaging, 48 h | 1.8% of 340,000 active; further: nearly all actives have a fitted effect of over 55% in size
#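 Quantitative HTS format with DMSO vehicle controls; 48 hr drug incubation at 37 C, then 40 min Hoechst staining and scanning imager measurement at 405 nm excitation.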
# Numbers stand for hits; i = inactive; ? = inconclusive; nt = no result shown; ! = not active in a repeat; [ ] = dose if it differs, or a comment. Unless noted, the call rests on the fitted dose curve; in most records, active means well fitted activation curve with a large enough effect; inconclusive means small, poorly fitted or top-dose-only effect; inactive means no such curve, though single readings can be large or run the other way.
SMILES,MCF10A rereplic,Giardia kill,uPA surface inh,SW480 rereplic
CN1CCN(c2ccc(CNS(=O)(=O)Cc3cccc(C(F)(F)F)c3)cc2)CC1,i,i,?,i
O=C(O)COc1ccc(Cl)cc1Cl,i,i,i,i
O=C1[C@H]2[C@@H](C3CC3)N3C(=O)CN(CC4CC4)C(=O)[C@@]3(Cc3ccccc3)[C@H]2C(=O)N1c1ccccc1,i,i,i,i
Cc1ccc(NC(=O)COC(=O)/C=C/c2ccco2)cc1S(=O)(=O)N(C)C,i,i,i,?
O=c1[nH]c(O)c(/C=C2\C=Nc3ccc(OCc4ccccc4)cc32)c(=O)[nH]1,?,i,i,20.6µM
O=C1CN=C(c2ccccc2)c2cc(Cl)ccc2N1CC1CC1,i,nt,nt,i
C1=C(c2c[nH]c3ccccc23)CCN(Cc2ccccc2)C1,16.4µM,i,?,13µM
CCC(C)NC(=O)CCC(=O)OC1O[C@H]2OC3(C)CC[C@H]4[C@H](C)CCC(C1C)C24OO3 (some centres not stated),?,i,?,18µM
CC(=O)OC(C)(C)/C=C/C(=O)C(C)(O)C1C(O)CC2(C)C3CC=C4C(CC(O)C(=O)C4(C)C)C3(C)C(=O)CC12C (configuration not stated),?,i,i,0.0116µM
COc1cc(C)c(CN2CC=C(c3ccc(F)cc3)CC2)cc1C,?,i,i,i
CC(C)c1ccc(N2C(=O)NC(=O)/C(=C\c3cnc(-c4ccccc4)nc3)C2=O)cc1,i,i,i,i
CCN(CC)S(=O)(=O)c1ccc(NN=C(C#N)C#N)cc1,10µM,i,i,i
O=C(CN1C(=O)C(=O)N(C2CCCC2)C1=O)Nc1cc(Cl)ccc1[N+](=O)[O-],?,i,i,i
NCC(O)c1cccc(O)c1 (configuration not stated),i,nt,nt,i
NC(=O)c1cc([N+](=O)[O-])cc([N+](=O)[O-])c1,i,i,i,?
O=c1[nH]c(=O)n(-c2ccccc2)c(O)c1/C=C1/C(c2ccccc2)=Nc2ccccc21,2.1µM,i,i,?
c1ccc(C(c2ccccc2)c2cccnc2)cc1,i,i,i,i
O=C1NC(=O)N(Cc2ccccc2)C(=O)/C1=C/C=C/c1ccco1,4.11µM,i,?,18.4µM
O=c1[nH]c(=O)n(Cl)c(=O)n1Cl,i,nt,nt,i
N#Cc1cc2c(nc1SCC(=O)Nc1cc(Cl)ccc1Cl)C1CCN2CC1,0.58µM,i,nt,?
O=C(c1ccc(CNS(=O)(=O)c2ccc(Br)cc2)cc1)N1CCC2(CC1)OCCO2,?,i,i,0.581µM!
CC(C)C[C@H]1CNC(=S)N1CC1CCN(CC2CCC(C(C)(C)C)CC2)CC1 (some centres not stated),?,i,i,i
C[C@H]1COC(=O)[C@@H](Cc2ccc(F)cc2)CC/C=C/C[C@H](CC(=O)N(CCO)Cc2ccccc2)C(=O)N1,i,i,i,i
Cc1ccc(C(=O)Nc2nc3ccccc3n2CCN2CCCC2)cc1,i,i,i,?
COC(=O)C1=C(c2ccc(F)cc2OCc2ccccc2)C[C@@H]2CC[C@H]1N2C(=O)NCc1cccc(OC)c1,i,i,?,i
SMILES,MCF10A rereplic,Giardia kill,uPA surface inh,SW480 rereplic
O=C(/C=C/c1ccccc1)c1c(O)n(CCc2ccccc2)c(=O)[nH]c1=O,8.2µM,i,i,?
COCCCn1c(N)c(C(=O)NCCC(C)C)c2nc3ccccc3nc21,?,i,i,?
CCCCn1c(N)c(C(=O)NCc2cccs2)c2nc3ccccc3nc21,1.2µM,i,nt,3.3µM
CCOC(=O)c1c(-n2c(C)cc(C=C3C(=O)NC(=S)NC3=O)c2C)sc2c1CCCC2,18µM,i,?,?
Oc1ccc(CCNc2ncnc3ccc(Cl)cc23)cc1,8.2µM,i,?,i
CCOC(=O)Cn1cc([N+](=O)[O-])nc1[N+](=O)[O-],i,i,i,23.1µM
COc1cc2c(c(OC)c1O)-c1ccc(OC)c(=O)cc1C(NC(=O)C(F)(F)F)CC2 (configuration not stated),?,i,i,0.12µM
CN(CC=CCN(C)P(=S)(N1CC1)N1CC1)P(=S)(N1CC1)N1CC1,13µM,i,i,?
CCCOC(=O)c1c(N)n(Cc2cccs2)c2nc3ccccc3nc12,21µM,i,i,?
CCOc1ccc2c3c1O[C@H]1[C@@H](O)C=C[C@H]4[C@@H](C2)N(C)CC[C@@]341,i,nt,nt,i
Cc1ccc(N)c(C(=O)c2ccccc2)c1,i,i,i,i
O=c1oc(-c2ccc(O)c(O)c2)cc2cccc(O)c12,7.3µM,i,?,16µM
C[C@H](N)[C@@H](O)c1ccccc1,i,nt,nt,i
COc1cccc(OC)c1C1=NCC(=O)Nc2c1oc1ccc(Br)cc21,?,i,?,0.65µM
COc1cc(/C=C(/C)[N+](=O)[O-])ccc1OCc1ccccc1Cl,3.7µM,i,i,3.3µM
O=C(NC1(Cc2ccccc2)CCN(Cc2ccc(-c3ccccc3)cc2)C1=O)c1ccccc1 (configuration not stated),?,i,?,?
O=C(Cn1c(=O)oc2ccccc21)NCCc1ccccc1,i,i,i,i
O=C(Nc1ccc(Cl)cc1)Nc1nccs1,7.3µM,i,i,5.8µM
c1ccc(-c2ccc(C(c3ccccc3)n3ccnc3)cc2)cc1 (configuration not stated),10µM,i,i,?
O=C1N[C@H](Cc2ccccc2)COC(=O)[C@@H](Cc2ccc(F)cc2)C/C=C\C[C@H]1CC(=O)N(CCO)Cc1ccccc1,i,i,?,i
C/C=C1/C[C@@H](C)[C@@](C)(O)C(=O)OCC2=CCN3CC[C@@H](OC1=O)[C@@H]23,nt,i,nt,nt
N#CC(C#N)=NNc1ccc([N+](=O)[O-])cc1,18µM,i,i,?
CC(=O)OC1C(O)C(C)OC(OC2C(OC(=O)C3CCC4C(C3)OC3(CC(OC(=O)/C=C/c5ccccc5)C(C)CO3)C43CO3)OC(C)C(O)C2OC(C)=O)C1O (configuration not stated),?,?,i,0.21µM
COc1cc2c(c(OC)c1OC)-c1ccc(OC)c(=O)cc1[C@@H](NC(C)=O)CC2,0.042µM,i,i,0.0046µM
CC(C)C[C@H]1CN=C(Nc2ccccc2)N1CCC(C)c1ccccc1 (some centres not stated),i,i,?,i[9.22 µM]
Cc1cccc(N=C2c3cc([N+](=O)[O-])ccc3-c3c2cc([N+](=O)[O-])cc3[N+](=O)[O-])c1,18µM,i,i,18µM
